# From ChEMBL document CHEMBL4513216, “Probing the Open Global Health Chemical Diversity Library for Multistage-Active Starting Points for Next-Generation Antimalarials” (ACS Infect Dis, 2020)
# About 8,600 (12%) of roughly 69,000 compounds showed an effect of 50% or more. What follows is part of a selection rich in strong results, with near analogues and random picks from the rest.
# System: Plasmodium berghei
# Test: Screen against P. berghei liver stage (PbLuc), transformed with Luciferase, at 10uM
# Format: functional, HepG2
# Details: tested at 10 uM
row,SMILES,INHIBITION [%]
1,CC(C)CCN1C2(CCN(Cc3nccs3)C2)c2ccccc2S1(=O)=O (stereo not given),78.8
2,CC(C)C[C@H](N)c1nnc(SCC(N)=O)o1,-21.4
3,CN(C)CC1(O)CCCN(C(=O)Cn2nc3ccccc3n2)CC1 (stereo not given),-21.8
4,O=C(CNc1ccc(OC2CCOC2)cc1)NCc1cccs1 (stereo not given),59.8
5,CNC(=O)[C@@H]1CN(C(=O)CCOC)C[C@H]1c1ccnc(N2CCCC2)n1,-4.68
6,CCCN1CCC(Cc2nc(CN3CCN(C)CC3)no2)CC1,54.4
7,CC(C)NC(=O)N1CC(=O)c2sc(Nc3ccc(C#N)cc3)nc2C1,61.9
8,CN(C)c1cc(C(=O)N2CCN(c3nccs3)CC2)ccn1,-43.9
9,CNc1nc(CNC(=O)Nc2cccc(CN(C)C)c2)cs1,-0.74
10,CCn1ncnc1C1CC(=O)NCc2nc(N3CCCC3)sc21 (stereo not given),-32.5
11,CC(C)n1ccnc1CN1CCOC(CCc2ccccc2)C1 (stereo not given),9.34
12,COC(=O)c1cnn(-c2cc(Oc3cccc(C)c3)ncn2)c1N,72
13,Cc1noc(C2CCCN(Cn3cc(Cl)cn3)C2)n1 (stereo not given),-9.39
14,COc1ccc(NC(=O)CSc2nc(C)cc(C)n2)cn1,-5.69
15,COc1ccc(C(N)=O)cc1NCc1nc(-c2cccs2)oc1C,68
16,Cc1cn2nc(N3CCCCC3Cn3cccn3)sc2n1 (stereo not given),11.6
17,CC1c2ncc(COc3cccnc3)n2CCN1C(=O)Cc1ccco1 (stereo not given),-36.3
18,Cn1cncc1-c1nnc([C@H]2CCN(Cc3ccc(F)c(F)c3)C2)o1,11.4
19,CCCN1C[C@H](NC(=O)c2cccs2)[C@@H](c2ccc(OC)cc2)C1,31.6
20,Cc1nccn1CCCN1CCC2(CCC(=O)N(CC3CC3)C2)CC1,34.5
21,CCOCC1CN(S(=O)(=O)c2cccc(C)c2)Cc2nccn2C1 (stereo not given),13.1
22,COc1cccc(OCCN2CC[C@@](O)(C3CCOCC3)[C@H](C)C2)c1,49.3
23,COc1ccc(CN(C)c2ncc(S(N)(=O)=O)s2)c(OC)c1,-28.2
24,Cc1ncc(CN2Cc3ccccc3OC3(CCC(CO)CC3)C2)cn1 (stereo not given),47.2
25,Cc1cnn(CC2CCCCN2C(=O)Cn2nc(C)c(Cl)c2C)c1 (stereo not given),13.8

row,SMILES,INHIBITION [%]
1,Cn1cc(-c2nc(CN3CCOC(Cn4cncn4)C3)cs2)cn1 (stereo not given),26.5
2,Cc1nc(C2CCCN2C(=O)c2ccccc2)ncc1C(N)=O (stereo not given),40.4
3,Cn1cc(C[C@H]2[C@@H](O)CCN2C(=O)c2ccc[nH]2)cn1,4.27
4,c1cc(CN2CCOCC3(CCN(C4CCOCC4)C3)C2)ccn1 (stereo not given),52.2
5,NC(=O)CN1CCCC(CCCc2ccccn2)(C(N)=O)C1 (stereo not given),-0.902
6,CC(=O)N1[C@H](CN(C)C)C[C@@H]2CN(C(=O)c3cccn3C)CC[C@@H]21,-9.74
7,Cc1nc(CN2CCCC2Cn2cncn2)nc2ccccc12 (stereo not given),5.7
8,CCOCCNC(=O)Nc1cccc(-c2nccn2C)c1,-21.8
9,O=C(CO)N1CCCC(c2cc(C(F)(F)F)[nH]n2)C1 (stereo not given),6.26
10,CNc1nc(CNC(=O)Nc2cccc(C)c2Cl)cs1,-25.15
11,CC(=O)NCc1ccc(C(=O)N2CCCC2c2cnn(C)c2)s1 (stereo not given),-25.9
12,Cc1ccc2cc(C(=O)N3CCN(S(C)(=O)=O)CC3)[nH]c2c1,-11.4
13,Cc1cccc(CO[C@H]2CO[C@@]3(CCN(S(=O)(=O)N(C)C)C3)C2)n1,55.5
14,Fc1ccc(CN2CCC(c3n[nH]c4nccnc34)CC2)cc1F,35.3
15,Cc1ncc(CNCCO)c2cc(C(=O)c3ccc(Br)cc3)oc12,59.2
16,CN1C[C@H]2N(c3ncccn3)CCC[C@@]2(C(=O)NCC2CC2)C1,67.5
17,CC(C(=O)NCCN1CCN(C)CC1)n1cncn1 (stereo not given),34.7
18,CC(C)Cc1noc(CN(C)c2cc(N(C)C)ncn2)n1,-8.75
19,Cc1cc(C)c(CNC(=O)NCC(O)c2cccc(F)c2)c(=O)[nH]1 (stereo not given),27.9
20,Cc1noc(NC(=O)c2ccccc2)n1,-10.6
21,Cc1cc(N2CCN3CCCCC3C2)n2nc(C)c(C)c2n1 (stereo not given),16.8
22,COc1cccc2c1OCC(C(=O)NCCc1nnc(C)s1)C2 (stereo not given),65.6
23,N#Cc1ccc(F)cc1Cn1cnc(C2CCC2)cc1=O,-22.3
24,CC(C)N(C(=O)Cn1c(-c2ccco2)cc2cccnc21)C(C)C,39.3
25,CN(C)CC(=O)N1CCO[C@@H]2CC(COCc3ccncc3)C[C@H]21 (stereo not given in full),11.3
